Assay outcomes: PubChem BioAssay, National Center for Advancing Translational Sciences (NCATS)
The entries come from a sample that favours hits as a whole.
Pf Dd2 inh: blocks in vitro growth of P. falciparum Dd2. P. falciparum Dd2 growth, SYBR Green, 72 h. Potency, µM (top dose mostly 28.9 µM), for inactives: top-dose activity, negative = inhibition, hits mostly inhibitors. actives 4.3% (n = 120,000); active means well fitted inhibition curve with a large enough effect;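 further: plate controls were DMSO vehicle for no effect and reference drug for full effect; nearly all actives have a fitted effect of over 65% in size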
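Readout: SYBR Green fluorescence, 485 nm excitation, 535 nm emission, after ~16 h lysis at 37C. Before that, Dd2-infected red cells (2.5% hematocrit) grew 72 h with compound, 29 uM top final concentration.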
The depositor's hits bear a star; i = inactive; [ ] = dose if it differs, or a comment. Potency means the concentration at half of the fitted maximal effect.

SMILES	Pf Dd2 inh
COc1cccc(NC(=O)c2cnn(-c3ccccc3)c2-n2cccc2)c1	-26.6%
O=C1N(CC2CCOCC2)CCOC12CCN([S+](=O)([O-])c1ccccc1)CC2	-2.4%[44.1 µM]
Cc1ccc(CN2C(=O)[C@@H]3C[C@@H](O)CN3C3(CN(Cc4ccc(C#N)cc4)C3)C2=O)o1	-19.2%[44.1 µM]
Cc1noc(-c2ccc3c(c2)OCO3)c1C(=O)NCc1ccccc1	5.1%
COc1cc2c(cc1CN1CCCC(CO)(CC=C(C)C)C1)OCCO2 (stereo not given)	7.94µM*
O=C1NCCCCCCN(C(=O)c2ccsc2)[C@H]2CCCC[C@@H]12	10.8%
CCCCC(=O)N1CCC(OC2CCN(Cc3cccnc3)CC2)CC1	3.0%
Cc1cc(C(=O)N2CCC3(CC2)CC(N(Cc2ccc(F)cc2)C2CC2)CCO3)n(C)n1 (stereo not given)	i
CC(=O)N(C1CCOCC1)C1CCN(C(=O)Nc2ccccc2)CC1	-48.6%
O=C1NC(=NC2CCCCC2)C2(CCN(CC3CCCCC3)CC2)N1c1cc(F)cc(F)c1	9.6%
CC1=C[C@@H](CNC(=O)Nc2ccccc2)[C@H](C(C)C)C[C@H]1CC(=O)NCc1cccnc1	i
COc1cccc(-c2noc(CCCC(=O)N[C@H]3C[C@@H]4OCC[C@H]34)n2)c1	-14.4%
Cc1cc(Nc2cccc(C(F)(F)F)c2)nc2ccc(NC(=O)Cc3ccc(Cl)cc3)cc12	11.2µM*
OCC1CN(c2ccncn2)CC12CCN(CC1CCCCC1)CC2 (stereo not given)	-29.1%
COC(=O)C[C@@H]1CCN(C(=O)COc2ccccc2)C[C@@H]1CC1=NCCc2cc(OC)c(OC)cc21	i
CCOC(=O)N1CCc2c(sc(NCc3cc(OC)ccc3OC)c2C(=O)Nc2cc(OC)ccc2OC)C1	11.2µM*
Cc1cc(C)cc(Oc2nc3c(C)cccn3c(=O)c2/C=C(\C#N)c2nc3ccccc3s2)c1	0.891µM*
O=C(Nc1ccc(C2(C(=O)O)CCC2)cc1)C1CC1	0.4%
Cn1cc(CNC(=O)c2coc(CN3CCN(C/C=C/c4ccccc4)CC3)n2)cn1	-3.0%
COc1ccc(Nc2cc(C(=O)NC3CCCC3)c3ccccc3n2)cc1	4.4%
Cc1ccc(CN2CCCCCCNC(=O)CC2c2ccccc2)s1 (stereo not given)	8.91µM*
O=C(c1nc(-c2ccc(F)cc2)c2cnccn12)N1CCN(c2ncccn2)CC1	i
Cc1c(O)cccc1C(=O)N1CCCN(Cc2ccc(F)cc2)C(C(C)C)C1 (stereo not given)	3.98µM*
O=C1CC(c2ccccc2)N(S(=O)(=O)c2cccs2)CCCCCN1 (stereo not given)	i
O=C1NC2(Cc3ccccc31)CN(C(=O)C1CCCC1)C2	3.2%[44.1 µM]
SMILES	Pf Dd2 inh
COC(=O)CNC(=O)c1cc(Br)cn2ccnc12	-2.7%[44.1 µM]
O=C(NC1CC1)c1nc(-c2ccc(F)cc2)c2cnccn12	11.2µM*
COc1ccc(S(=O)(=O)N2CCc3nc4cc[nH]n4c(=O)c3C2)cc1Cl	32.9%[5.79 µM]
CCC(C)NC(=O)c1ccc2c(c1)N(Cc1ccccc1)C(=O)c1ccccc1S2 (stereo not given)	-29.7%
Cc1nn2c(=O)cc(COC(=O)c3ccc(C(C)(C)C)cc3)nc2s1	18.0%
COCc1nc(C2CCCN(C(=O)C3CCC3)C2)no1 (stereo not given)	70.4%
Cc1cccc(C)c1-c1nc(C(=O)NCc2ccc3c(c2)OCO3)n2ccccc12	-9.5%
Cc1cc(C(=O)N2CC(F)(F)C[C@H]2c2nnc(C)o2)no1	-13.9%
C[S+](=O)([O-])c1ccc(-c2nc(C(=O)NC3CC3)n3ccccc23)cc1	i
CC(C)NC(=O)N[C@H]1C[C@@H](Cc2cc(CN3CCN(c4ccccc4)CC3)on2)C1(C)C	10µM*
CCC(CC)C(=O)NC[C@@H]1C=C(C)[C@H](Cc2nc3ccc(C)cc3[nH]2)C[C@H]1C(C)C	-11.8%[44.1 µM]
CC1=C(C(=O)OC(C)C)C(c2ccccc2)N2C(CC(=O)NCC3CCCO3)=CSC2=N1 (stereo not given)	i
NC(=O)COc1ccc(C(=O)N[C@@H]2CN(Cc3ccccn3)CCC[C@H]2O)cc1	-26.5%[44.1 µM]
O=S(=O)(c1ccc2nc(Nc3ccc(F)cc3)ccc2c1)N1CCCC1	i
COc1ccccc1CCC(=O)NC1CCN(c2cc(C(F)(F)F)nc(C)n2)CC1	-4.9%
N#CCCN1CCN(C(=O)CCc2cc3ccccc3[nH]c2=O)CC1	-24.0%
CC1CCN(C(=O)CSc2nc(-c3ccc(C(C)C)cc3)no2)CC1	0.891µM*
O=C(c1ccc(F)cc1)N1CCC2(CC1)CN[S+](=O)([O-])c1ccccc1N2	-20.1%
Cc1ccccc1Cn1c(CN2CCC(C(=O)NCCN(C)C)CC2)cc2ccccc21	1µM*
O=C(Nc1ccc2oc(-c3cccnc3)nc2c1)c1cccc(Br)c1	53.8%
Fc1ccc(CN2CC[C@H](c3nc4cc(Cl)ccc4o3)C2)cc1F	-17.8%[44.1 µM]
O=C(CC1CCCCC1)Nc1cccc(-c2nnc3n2CCCC3)c1	-7.2%
CNC(=O)C1(C)CN(Cc2ccccc2)Cc2ccc(Nc3ccccc3)nc21 (stereo not given)	10µM*
COC(=O)[C@H](Cc1ccc(OC)cc1)NC(=O)[C@H]1CN(C(=O)c2cccnc2)CCN1C(C)=O	i
Cc1ccc(CNC(=O)C2(c3ccc(NC(=O)C4CC4)cc3)CCC2)cc1	-6.0%
SMILES	Pf Dd2 inh
CCOc1cc(CNc2ccc(C(=O)O)cc2)ccc1OCc1ccccc1	6.3%
CC1CCCCN1Cc1c(O)ccc2c(=O)c(-c3ccccc3Cl)c(C(F)(F)F)oc12 (stereo not given)	8.91µM*
O=C(N[C@@H]1C[C@H](Cn2cc(C3CC3)nn2)[C@@H](O)[C@H]1O)c1ccccc1	-1.3%[44.1 µM]
COc1ccc(C)cc1NC(=O)CC(=O)Nc1ccc2nc3n(c(=O)c2c1)CCCCC3	-12.7%
CN(C)c1ccc(CN2CCCC(COc3ccccc3C(=O)N3CCCC3)C2)cc1 (stereo not given)	-1.3%
COc1ccc(C(CC(=O)N(C)Cc2cnc3ccccn23)c2ccccc2)cc1 (stereo not given)	-12.0%
COc1ccc(-c2noc([C@@H]3C[C@H](NCc4ccc(N(C)C)cc4)CN3C)n2)cc1	12.6µM*
Cc1cccc(C(=O)N2C[C@@H](CO)[C@H](c3ccccn3)C2)n1	24.2%
CC1CCN(S(=O)(=O)c2ccc3nc(Nc4cccc(C(F)(F)F)c4)ccc3c2)CC1	4.47µM*
O=C(Nc1ccc(-c2nc3cc(NC(=O)c4ccc(F)cc4)ccc3o2)cc1)c1ccc(F)cc1	0.6%
CCN(C(=O)CN1C(=O)C(c2ccccc2)=NC12CCCCC2)c1cccc(C)c1	i
O=C(NCC1CCN(Cc2cccc(F)c2)CC1)c1cc2ccc3cccnc3c2[nH]1	7.08µM*
c1cncc(-c2cc(-c3cccc(N4CCOCC4)c3)cn3cncc23)c1	-27.6%[44.1 µM]
Cc1nc2c(c(NC3CC3)n1)CCN(C(=O)c1ccc(=O)[nH]n1)CC2	-9.5%
c1cc(-c2nc(C3CCOC3)nn2Cc2ccc3c(c2)OCO3)[nH]n1 (stereo not given)	-12.1%
Cc1noc(-c2nc(-c3ccc(Cl)c(F)c3)no2)n1	i
CCOc1cc(=O)n2c(c1C(=O)Nc1ccc(OC)c(OC)c1)CCCC2	17.8%
COC(=O)c1scc(-c2ccc(C)cc2)c1S(=O)(=O)Nc1ccc(N(C)C)cc1	10.4%
